Inconclusive results are not listed. Activity calls are given as the source filed them. How the source made its calls: active means hit-call score of the fitted dose curve at least 0.9, where 1 is the maximum; inconclusive means response in the unintended direction; inactive means score below 0.9.
Read-out: organic anion transporter (SLCO1B1), SLCO1B1 (gene 10599)
Experiment: CLD_SLCO1B1_6hr: CellzDirect (CLD) Gene Expression Assay for organic anion transporter (SLCO1B1) at 6 hours (AID 2283668)
Method: CLD_6hr is a cell-based, multiplexed-readout assay that uses hepatocyte, a human liver primary cell, with measurements taken at 6 hours after chemical dosing in a 96-well plate.CLD_SLCO1B1_6hr is one of 16 assay component(s) measured or calculated from the CLD_6hr assay. It is designed to make measurements of mRNA induction, a form of inducible reporter, as detected with chemiluminescence signals by Quantitative Nuclease Protection Assay (qNPA) technology.Data from the assay component CLD_SLCO1B1_6hr was analyzed at the endpoint, CLD_SLCO1B1_6hr, in the positive analysis fitting direction relative to DMSO as the negative control and baseline of activity. Using a type of inducible reporter, gain-of-signal activity can be used to understand changes in the reporter gene as they relate to the gene SLCO1B1. Furthermore, this assay endpoint can be referred to as a primary readout. To generalize the intended target to other relatable targets, this assay endpoint is annotated to the transporter intended target family, where subfamily is organic anion transporter.
Human hepatocyte cultures were treated daily for two consecutive days with fresh dosing solutions containing appropriate concentrations of the 320 ToxCast chemicals (chemical identities were blinded to CellzDirect and other ToxCast collaborators), vehicle control (0.2% DMSO), and positive control inducers as summarized in Table 1. Due to the large number of treatment groups and chemicals examined, the ToxCast chemicals were divided into two groups (spanning two independent cultures of hepatocytes from separate donor preparations (Hu778: ToxCast plates 1 and 2; Hu776: ToxCast plates 3 and 4). Each preparation of human hepatocyte cultures was treated with respective vehicle control, medium only control, set of six positive controls/reference chemicals for the five hepatic receptor pathways, and a subset of eight of the ToxCast chemicals (indoxacarb, pyrithiobac-sodium, norflurazon, cyhalofop-butyl, methomyl, thiram, acetochlor, and propiconazole). These replicate data, coupled with internal replicates designed within the blinded ToxCast chemical library, provided additional data to evaluate interindividual differences between hepatocyte preparations and their potential impact on chemical profiles.Cell morphology and integrity were evaluated using phase-contrast microscopy as an indicator of hepatocyte cell health (Tyson & Green, 1987). Cultures for each treatment group (i.e., media, vehicle [0.2% DMSO], positive control inducers [multiple concentrations], and the ToxCast chemicals [multiple concentrations]) were observed and cell morphology was assessed relative to vehicle control cultures at each harvest time point (0, 6, 24, or 48 h). […] Images were evaluated at the conclusion of the study to assess changes in cell integrity and account for the effects of chemical exposure on uncharacteristic changes in concentration-dependent gene expression profiles. The results from these determinations of apparent cytotoxicity were annotated (yes/no) alongside the corresponding qNPA data for reference.At the conclusion of each treatment period, hepatocyte cultures (96-well) were washed with 1 volume of HBSS, lysed by addition of 25 ul ArrayPlate lysis buffer (HTG, Tucson, AZ), and 70 ul/well of Denaturation Oil, denatured by incubation at 95C for 10 min, and frozen at approximately -70C until analysis by nuclease protection assay (qNPA) (Roberts et al., 2007). For qNPA analysis, cell lysates were thawed at 50C for approximately 30 min, qNPA probes were added, and samples were incubated at 95C for 10 min to begin the detection process by denaturing the target RNA, dissociating the duplexes and secondary structure hybridization. At the conclusion of the hybridization period, S1 nuclease reagent was added to each sample to digest all nonprotected nucleotides at 50C for 60-90 min. […]

Structure (SMILES)	outcome	AC50
CCc1cnc(C2=NC(C)(C(C)C)C(=O)N2)c(C(=O)O)c1 (configuration not stated)	inactive	
CC(C)N(C(=O)SCC(Cl)=C(Cl)Cl)C(C)C	inactive	
C=C(C)[C@H]1Cc2c(ccc3c2O[C@@H]2COc4cc(OC)c(OC)cc4[C@@H]2C3=O)O1	inactive	
C#CCC1=C(C)C(OC(=O)C2C(C=C(C)C)C2(C)C)CC1=O (configuration not stated)	inactive	
CCCOCC(=Nc1ccc(Cl)cc1C(F)(F)F)n1ccnc1	inactive	
O=[N+]([O-])c1cc(C(F)(F)F)c(Cl)c([N+](=O)[O-])c1Nc1ncc(C(F)(F)F)cc1Cl	inactive	
COP(=O)(OC)OC(Br)C(Cl)(Cl)Br (configuration not stated)	inactive	
CCOP(=S)(OCC)Oc1cc(C)nc(C(C)C)n1	inactive	
CCOP(=O)(NC(C)C)Oc1ccc(SC)c(C)c1 (configuration not stated)	inactive	
COP(=O)(NC(C)=O)SC (configuration not stated)	inactive	
CCc1cccc(CC)c1N(COC)C(=O)CCl	inactive	
CC1=NNC(=O)N(/N=C/c2cccnc2)C1	inactive	
CSc1nnc(C(C)(C)C)c(=O)n1N	inactive	
CC[C@H](C)[C@H]1O[C@]2(C=C[C@@H]1C)C[C@@H]1C[C@@H](C/C=C(\C)[C@@H](O[C@H]3C[C@H](OC)[C@@H](O[C@H]4C[C@H](OC)[C@@H](NC)[C@H](C)O4)[C@H](C)O3)[C@@H](C)/C=C/C=C3\CO[C@@H]4[C@H](O)C(C)=C[C@@H](C(=O)O1)[C@]34O)O2		30.7 µM (active)
CCOP(=S)(OCC)OC(Cl)C(Cl)(Cl)Cl (configuration not stated)	inactive	
COc1ccc(C(=CC(=O)N2CCOCC2)c2ccc(Cl)cc2)cc1OC	inactive	
C[Si](Cn1cncn1)(c1ccc(F)cc1)c1ccc(F)cc1	inactive	
Cc1ccn2nc(S(=O)(=O)Nc3c(F)cccc3F)nc2n1	inactive	
CC(=NC#N)N(C)Cc1ccc(Cl)nc1	inactive	

Structure (SMILES)	outcome	AC50
S=C1NCCN1	inactive	
CCCSP(=O)(OCC)SCCC	inactive	
CCOP(=O)(OCC)Oc1cc(C)nc(C(C)C)n1	inactive	
CCC(CC)Nc1c([N+](=O)[O-])cc(C)c(C)c1[N+](=O)[O-]	inactive	
CCCCOC(=O)c1ccccc1C(=O)O	inactive	
Cc1nn(-c2cc(NS(C)(=O)=O)c(Cl)cc2Cl)c(=O)n1C(F)F	inactive	
CC(COc1ccc(Oc2ccccc2)cc1)Oc1ccccn1 (configuration not stated)	inactive	
CCOP(=O)(SC(C)CC)N1CCSC1=O (configuration not stated)	inactive	
CNC(=O)ON=C(SC)C(=O)N(C)C	inactive	
N#CSCSC#N	inactive	
COP(=O)(OC)C(O)C(Cl)(Cl)Cl (configuration not stated)	inactive	
CON=C(C(=O)OC)c1ccccc1CON=C(C)c1cccc(C(F)(F)F)c1	inactive	
CCCOc1nn(C(=O)NS(=O)(=O)c2ccccc2C(=O)OC)c(=O)n1C	inactive	
CCOP(=S)(Oc1cnc(C(C)(C)C)nc1)OC(C)C (configuration not stated)	inactive	
CCCSP(=O)(OCC)Oc1ccc(Br)cc1Cl (configuration not stated)	inactive	
O=c1ccc(=O)[nH][nH]1	inactive	
CCC(=NOC/C=C/Cl)C1=C(O)CC(C2CCOCC2)CC1=O (configuration not stated)	inactive	
CSc1nc(NC(C)C)nc(NC(C)C)n1	inactive	

— PubChem BioAssay (EPA / NIEHS)
